Source: PubChem BioAssay (NCI)
This is part of a sample that, as a whole, favours compounds with a hit. Of some 83,000 tested, about 20% had one in any assay.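 The endpoint reported here, percent growth, reads 100 for growth as untreated, 0 for no net growth and -100 for all cells dead.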 A number with no mark means an inactive call. The source made the active and inactive calls. How the source made its calls: active means growth percent below 10; inactive means the rest.

Tests used:
Assay in all cases: NCI-60 one-dose screen, 48 h (100 = growth as untreated, 0 = no growth, -100 = all killed)
Settings in all cases: 10 µM
[1] = tested on: NCI-H23 lung
[2] = tested on: NCI-H226 lung
[3] = tested on: NCI-H322M lung
[4] = tested on: HOP-62 NSCLC
[5] = tested on: NCI-H460 lung
[6] = tested on: HOP-92 NSCLC
[7] = tested on: NCI-H522 lung
[8] = tested on: A549/ATCC NSCLC
[9] = tested on: 786-0 renal
[10] = tested on: COLO 205 colon
[11] = tested on: DU-145 prostate
[12] = tested on: K-562 leukemia
[13] = tested on: MALME-3M melanoma
[14] = tested on: MDA-MB-231 breast
[15] = tested on: SF-268 CNS
[16] = tested on: SF-295 CNS
[17] = tested on: SF-539 CNS
[18] = tested on: UACC-257 melanoma
[19] = tested on: M14 melanoma
[20] = tested on: RXF 393 renal

Row | SMILES | growth [1] | growth [2] | growth [3] | growth [4] | growth [5] | growth [6] | growth [7] | growth [8] | growth [9] | growth [10] | growth [11] | growth [12] | growth [13] | growth [14] | growth [15] | growth [16] | growth [17] | growth [18] | growth [19] | growth [20]
1 | Cc1ccc(CNC(=O)Cc2ccc3c(c2)CN(C2CCC(=O)NC2=O)C3=O)cc1 (configuration not stated) | 66.5% | 3.79% (active) | 16.1% | -10.2% (active) | 95% | -22.5% (active) | 9.7% (active) | 10.6% | 0.61% (active) | -12.5% (active) | 30.2% | 14.5% | -64.1% (active) | -36.7% (active) | 9.5% (active) | 6.35% (active) | 18.6% | 70.5% | -23.5% (active) | 
2 | O=C1Nc2ccc(Cl)cc2/C1=C/c1ccc(OCc2ccc(Br)cc2F)cc1 | 7.12% (active) | 6.85% (active) | 48.2% | 5.12% (active) | 7.07% (active) | 10.9% | 23.3% | 34.1% | 2.33% (active) | 51.6% | 41.1% | 40.7% | 19.2% |  | 20.3% | 22% | 33.3% | 65.2% | 46.8% | 1.46% (active)
3 | Cc1cccc2cc(-c3cc(-c4ccccc4)nc(=O)[nH]3)c(Cl)nc12 | 88.7% | 75.7% | 89.9% | 109% | 80.7% | 77.1% | 87.7% | 96.4% | 91.6% | 119% | 91.7% | 44.3% | 96.6% |  | 96.3% | 76% | 78.1% | 99.7% | 98.6% | 88.3%
4 | COc1ccc(C2NC(=S)NC(C)=C2C(=O)OC(C)C)cc1OC (configuration not stated) | 111% | 94.8% | 96.8% | 103% | 114% | 101% | 102% | 114% | 93.2% | 140% | 110% | 105% | 95.7% | 105% | 107% | 97.4% | 103% | 119% | 105% | 
5 | O=C(Nc1cccc([N+](=O)[O-])c1)Nc1cccc([N+](=O)[O-])c1 | 65.5% | 74.4% | 89.2% | 92.7% | 70.5% | 80.4% | 64.8% | 82.2% | 74% | 121% | 82% | 57.6% | 98.6% | 87.5% | 79.9% | 76.3% | 93% | 93.2% | 87.2% | 
6 | COc1cnc2c(c1)C(=O)c1c-2n(CCCNCCO)c(=O)c2cc(OC)c(OC)cc12 | 3.38% (active) | 15.4% | 30.9% | 12.1% | 10.2% | 54.4% | 15.1% | 43% | -11.9% (active) | 15.4% | 15.6% | 26.8% | 49% | 19.2% | 44% | 6.94% (active) | -52.7% (active) | 68.3% | 23.1% | 
7 | Cc1ccc(C(=O)CSc2nnc(-c3c[nH]c4ccccc34)n2-c2ccccc2)cc1 | 17.3% | -41.3% (active) | 74.9% | 7.8% (active) | 29.3% | -7.56% (active) | 1.43% (active) | 53.3% | -35.4% (active) | 75% | 78.9% | 27.2% | 35.1% | -2.39% (active) | 29.7% | 11.1% | 22.1% | 77.3% | 51.2% | 
8 | Cc1nn(-c2ccccc2)c2ncn(CC(=O)N/N=C/c3c[nH]c4ccccc34)c(=O)c12 | 95.4% | 93.1% | 93.5% | 95.6% | 92.9% | 80.5% | 89% | 85.4% | 88% | 109% | 99.6% | 84.2% | 69% |  | 73.5% | 88.7% | 84.6% | 94.3% | 92.3% | 89.5%
